From PubChem BioAssay (NCATS)
Where “and” joins values, the source holds several entries; their conditions need not be identical. Equal entries are not always repeated. Records with an inconclusive call do not appear. Calls of active or inactive are those of the source. Unless noted, calls follow the shape of the dose curve; as a rule, active = well fitted curve in the direction sought with a large enough effect; inconclusive = small, poorly fitted or top-dose-only effect, or another doubt; inactive = no such curve, though single readings can be large; an effect the other way counts as inactive or inconclusive.

Key:
[1] = Cell Viability - HepG2 (AID 433; calls by dose curve;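 also: potency is read from the fitted curve at half-maximal effect; cells exposed to compound for 40 hours; potency for ATP loss meaning cytotoxicity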); details: qHTS
Summary of the method: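 ATP luminescence (CellTiter-Glo) after 40 h compound exposure, 37 °C, HepG2, 1500 cells/well, complete medium. Normalized: DMSO = basal, 100 uM tamoxifen = 100% inhibition. AC50 via standard Hill equation.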

[2] = Cellular Toxicity (caspase-3) Jurkat (AID 655); details: Jurkat caspase-3 activation, luminescence; caspase-3 activation: at 92.2 µM (top of the series), DMSO = 0%, tamoxifen = 100%;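 also: cells exposed to compound for 16 h at 37 °C before reading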
Summary of the method: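 Luminescent caspase-3/7 readout (aminoluciferin substrate cleavage) in human T-cell leukemia Jurkat cells after 16 hr compound exposure. Concentration-response normalized to DMSO and 100 uM tamoxifen; AC50 by standard Hill equation.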

[3] = Cellular Toxicity (caspase-3) BJ (AID 658); details: BJ fibroblasts, luminescence, normalized: DMSO 0%, staurosporine 100%; series mostly up to 91.7 µM;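 also: 0% = DMSO basal and 100% = 10 µM staurosporine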
Summary of the method: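 qHTS, BJ fibroblasts, 1000 cells/well; 5 hr preincubation, 16 hr compound, 37 °C; Caspase-Glo 3/7 reagent, 1 hr RT; luminescence. DMSO = 0%, 10 uM staurosporine = 100%. Hill-equation AC50.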

[4] = MultiTox-Fluor Cytotoxicity Assay - LYMP1-002 - Live Cells (AID 955); details: LYMP1-002 lymphoblastoid live-cell protease fluorescence viability; series mostly up to 46.1 µM; also: % is scaled to controls: 0 for no effect and ±100 for the full control effect
Summary of the method: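 After 16 h compound exposure at 37 C, live LYMP1-002 lymphoblastoid cells (2500/well) were quantified by cleavage of cell-permeant GF-AFC substrate, read at 405/510 nm after 60 min. Concentration-response fitted with Hill equation for AC50.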

[5] = Cell Viability - LYMP2-004 (AID 966); details: LYMP2-004 lymphoblastoid cell viability, qHTS; series mostly up to 92.2 µM;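 also: plate controls were DMSO only for no effect and tetraoctylammonium bromide control for full effect; nearly all actives have a fitted effect of over 65% in size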
Summary of the method: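 AC50 values come from Hill modelling of concentration-dependent loss of intracellular ATP, measured by CellTiter-Glo luminescence. Human LYMP2-004 lymphoblastoid cells (2500/well) were exposed to compound for 24 h at 37 C.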

[6] = Cell Viability - LYMP2-011 (AID 969); details: LYMP2-011 lymphoblastoid cells viability; series mostly up to 92.2 µM;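 also: 0% = DMSO only and full inhibition = 92 µM tetraoctylammonium bromide; nearly all actives have a fitted effect of over 60% in size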
Summary of the method: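 Cytotoxicity qHTS with ATP content as read-out: lymphoblastoid cells (2500/well) exposed to compound for 24 h at 37 C, then luciferase luminescence measured. Concentration-response data fitted with the standard Hill equation to give AC50.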

[7] = Cell Viability - LYMP2-025 (AID 976); details: LYMP2-025 lymphoblastoid cell viability; series mostly up to 92.2 µM;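 also: plate controls were DMSO only for no effect and tetraoctylammonium bromide control for full effect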
Summary of the method: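 Cytotoxicity read as loss of intracellular ATP (luciferase luminescence) after 24 h compound treatment at 37 C. Uses LYMP2-025 lymphoblastoid cells in 1536-well format; Hill-equation modelling gives AC50; tetraoctylammonium bromide as positive control.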

[8] = Cell Viability - LYMP2-002 (AID 977); details: LYMP2-002 lymphoblastoid cell viability, qHTS; series mostly up to 92.2 µM;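 also: plate controls were DMSO only for no effect and 92 µM tetraoctylammonium bromide for full effect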
Summary of the method: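 Human lymphoblastoid cells, 2500/well, complete medium; 5 h 37 C settle; compound 24 h 37 C; CellTiter-Glo, 30 min RT; luminescence. Decrease in ATP = cytotoxicity; AC50 via Hill equation.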

[9] = Cell Viability - LYMP2-014 (AID 983); details: LYMP2-014 lymphoblastoid cells, viability qHTS; series mostly up to 92.2 µM;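 also: plate controls were DMSO only for no effect and 92 µM tetraoctylammonium bromide for full effect; nearly all actives have a fitted effect of over 50% in size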
Summary of the method: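 Intracellular ATP loss, read by luciferase luminescence, measures acute cytotoxicity after 24 h compound exposure of lymphoblastoid LYMP2-014 cells (2500/well, 37 C). Concentration-response data fitted to the Hill equation for AC50.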

[10] = Cell Viability - LYMP2-016 (AID 984); details: LYMP2-016 lymphoblastoid cell viability, qHTS; series mostly up to 92.2 µM; also: % is scaled to controls: 0 for no effect and ±100 for the full control effect; nearly all actives have a fitted effect of over 55% in size
Summary of the method: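 qHTS, 1536-well: 2500 LYMP2-016 cells/well, 5 hr 37 C, compound added, 24 hr 37 C, CellTiter-Glo 30 min RT, luminescence. Tetraoctylammonium bromide positive control. AC50 via Hill fit.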

[11] = Cell Viability - LYMP2-020 (AID 986); details: series mostly up to 92.2 µM;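 also: plate controls were DMSO only for no effect and tetraoctylammonium bromide at 92 µM for full effect; nearly all actives have a fitted effect of over 55% in size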
Summary of the method: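 Cytotoxicity in qHTS format: luminescent ATP readout from CellTiter-Glo after 24 h compound exposure at 37 C in complete medium. LYMP2-020 lymphoblastoid cells were seeded at 2500/well; concentration-response data fitted to the Hill equation for AC50.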

[12] = Cell Viability - LYMP2-022 (AID 987); details: LYMP2-022 lymphoblastoid cell viability; series mostly up to 92.2 µM;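 also: 0% = DMSO alone and full effect = tetraoctylammonium bromide at 92 µM; nearly all actives have a fitted effect of over 55% in size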
Summary of the method: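 Cytotoxicity read as decreased cellular ATP (CellTiter-Glo luminescence, 30 min room temperature) after 24 hours compound exposure of 2500 lymphoblastoid LYMP2-022 cells/well at 37 C. Concentration-response data fitted with standard Hill equation for AC50.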

[13] = biological target: Voltage-gated inwardly rectifying potassium channel KCNH2 (Homo sapiens) (UniProt Q12809); assay: qHTS Assay for Small Molecule Inhibitors of the Human hERG Channel Activity (AID 588834); details: U2OS BacMam hERG, FluxOR thallium flux fluorescence; series mostly up to 92.2 µM;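 also: top concentration of the series differs between compounds; % is scaled to controls: 0 for no effect and ±100 for the full control effect; lower thallium flux fluorescence means stronger hERG block; nearly all actives have a fitted effect of over 50% in size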
Summary of the method: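 Thallium-flux (FluxOR) read-out on FDSS: fluorescence read 10 s before and 2 min after stimulation buffer. hERG-BacMam-transduced U2OS cells, compound exposure about 10 min. AC50 by standard Hill equation.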

[14] = qHTS assay for small molecule activators of the p53 signaling pathway (AID 651743; active = well fitted activation curve with a large enough effect in the signal ratio, not every such curve was filed as active; the % refers to the signal ratio; also: % of control where 0% means no effect); details: HCT-116 p53RE-bla, beta-lactamase FRET ratio, 16 h; activation: stronger effect = higher value
Summary of the method: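 Following 16 hours of compound exposure at 37 C, HCT-116 cells bearing the p53RE-bla reporter were loaded with LiveBLAzer B/G FRET substrate for 2 hours at room temperature and fluorescence intensity was recorded.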

[15] = qHTS assay for cell viability of HEK293 cells (AID 743288); details: ATP luminescence (CellTiter-Glo), 18 h, stronger effect = lower value; also: % is scaled to controls: 0 for no effect and ±100 for the full control effect; nearly all actives have a fitted effect of over 50% in size
Summary of the method: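 ATP luminescence (CellTiter-Glo) reports metabolically competent cell number after parental HEK293 cells, 2,000/well, were treated with DMSO-dissolved compounds for 18 h at 37 C; reagent incubation 30 min, room temperature.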

[16] = Cell Viability - LYMP2-023 (AID 975); details: LYMP2-023 lymphoblastoid cell viability; series mostly up to 92.2 µM;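 also: cellular ATP measured by luciferase luminescence as viability proxy; plate controls were DMSO only for no effect and 92 µM tetraoctylammonium bromide control for full effect; nearly all actives have a fitted effect of over 55% in size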
Summary of the method: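 Intracellular ATP, read by CellTiter-Glo luminescence, reports viability after 24 hr compound exposure at 37 C. 2500 lymphoblastoid cells/well (LYMP2-023) seeded 5 hr beforehand; Hill fits give AC50; positive control tetraoctylammonium bromide.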

[17] = Cell Viability - LYMP2-012 (AID 982); details: LYMP2-012 lymphoblastoid cell viability qHTS; series mostly up to 92.2 µM
[18] = biological target: Vitamin D3 receptor (Homo sapiens) (UniProt P11473); assay: qHTS assay for small molecule agonists of vitamin D receptor signaling (AID 588543; calls by dose curve;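 also: 0% = DMSO basal and 100% = reference agonist control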); details: HEK293T VDR-UAS-bla, beta-lactamase ratio, 16 h; series mostly up to 76.8 µM
Summary of the method: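 β-lactamase reporter, VDR-UAS-bla HEK293T, agonist mode. Cells plated 5 h at 37 °C, compound titration 16 h at 37 °C, CCF4 dye 2 h RT, ratio 460/530 nm. Hill fit → EC50, efficacy vs 50 nM 1α,25-(OH)2D3.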

[19] = biological target: Retinoic acid receptor RXR-alpha (Homo sapiens) (UniProt P19793); assay: qHTS assay for small molecule antagonists of retinoid X receptor alpha signaling (AID 588546; active = well fitted inhibition curve with a large enough effect in the signal ratio, with a control signal flat, not every such curve was filed as active; the % refers to the signal ratio;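 also: cells stimulated with 9-cis-retinoic acid as agonist; % is scaled to controls: 0 for no effect and ±100 for the full control effect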); details: HEK293T RXRa-UAS-bla, beta-lactamase ratio, antagonist mode
Summary of the method: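 Beta-lactamase reporter inhibition, read as CCF4 fluorescence ratio (ex 405, em 460/530 nm) after 2 h at RT. HEK293T UAS-bla cells, 2500/well, were stimulated with 9-cis-RA at 500 or 100 nM final alongside test compound for 18 h at 37 C.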

[20] = Cell Viability - N2a (AID 540); details: N2a mouse neuroblastoma cell viability; activity change, negative = cytotoxicity: at 92.2 µM (top of the series);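 also: plate controls were DMSO alone for no effect and tamoxifen control for full effect; nearly all actives have a fitted effect of over 45% in size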
Summary of the method: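 CellTiter-Glo ATP luminescence, read 20 min after reagent at room temperature, reported viability following 40 h compound treatment at 37 °C. N2a mouse neuroblastoma cells seeded 1500/well; Hill equation gave AC50.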

Voltage-gated inwardly rectifying potassium channel KCNH2 (Homo sapiens), sequence (Q12809 whole entry, looked up): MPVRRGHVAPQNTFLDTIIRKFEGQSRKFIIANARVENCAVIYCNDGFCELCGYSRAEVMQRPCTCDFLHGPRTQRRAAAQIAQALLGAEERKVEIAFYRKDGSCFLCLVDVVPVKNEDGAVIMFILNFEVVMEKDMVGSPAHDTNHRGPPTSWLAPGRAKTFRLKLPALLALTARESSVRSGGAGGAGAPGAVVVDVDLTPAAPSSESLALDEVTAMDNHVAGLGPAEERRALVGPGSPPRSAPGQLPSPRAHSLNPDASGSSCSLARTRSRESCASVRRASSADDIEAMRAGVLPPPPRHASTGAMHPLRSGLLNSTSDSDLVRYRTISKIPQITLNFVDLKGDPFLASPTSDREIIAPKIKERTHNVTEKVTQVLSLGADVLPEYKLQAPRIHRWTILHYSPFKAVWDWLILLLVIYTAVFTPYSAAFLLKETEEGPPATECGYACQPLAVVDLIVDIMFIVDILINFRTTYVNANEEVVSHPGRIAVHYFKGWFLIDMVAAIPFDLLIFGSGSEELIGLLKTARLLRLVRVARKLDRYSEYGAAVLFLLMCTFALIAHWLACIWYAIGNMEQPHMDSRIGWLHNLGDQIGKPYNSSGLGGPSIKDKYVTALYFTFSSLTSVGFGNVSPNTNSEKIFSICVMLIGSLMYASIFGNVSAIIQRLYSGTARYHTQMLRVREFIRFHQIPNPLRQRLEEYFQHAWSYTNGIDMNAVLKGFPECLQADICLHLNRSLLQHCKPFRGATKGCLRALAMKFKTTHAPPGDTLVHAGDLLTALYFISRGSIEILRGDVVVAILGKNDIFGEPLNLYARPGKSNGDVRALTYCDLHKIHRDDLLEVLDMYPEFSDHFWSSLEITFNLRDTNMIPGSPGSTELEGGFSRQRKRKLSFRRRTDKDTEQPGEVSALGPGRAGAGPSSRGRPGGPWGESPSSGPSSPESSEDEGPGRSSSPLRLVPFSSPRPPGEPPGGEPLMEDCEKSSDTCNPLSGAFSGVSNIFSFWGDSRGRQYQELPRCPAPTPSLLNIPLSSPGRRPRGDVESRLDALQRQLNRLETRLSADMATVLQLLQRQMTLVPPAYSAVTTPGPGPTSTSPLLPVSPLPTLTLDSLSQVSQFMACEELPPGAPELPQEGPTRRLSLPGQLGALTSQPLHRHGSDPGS
Vitamin D3 receptor (Homo sapiens), sequence (P11473 whole entry, looked up): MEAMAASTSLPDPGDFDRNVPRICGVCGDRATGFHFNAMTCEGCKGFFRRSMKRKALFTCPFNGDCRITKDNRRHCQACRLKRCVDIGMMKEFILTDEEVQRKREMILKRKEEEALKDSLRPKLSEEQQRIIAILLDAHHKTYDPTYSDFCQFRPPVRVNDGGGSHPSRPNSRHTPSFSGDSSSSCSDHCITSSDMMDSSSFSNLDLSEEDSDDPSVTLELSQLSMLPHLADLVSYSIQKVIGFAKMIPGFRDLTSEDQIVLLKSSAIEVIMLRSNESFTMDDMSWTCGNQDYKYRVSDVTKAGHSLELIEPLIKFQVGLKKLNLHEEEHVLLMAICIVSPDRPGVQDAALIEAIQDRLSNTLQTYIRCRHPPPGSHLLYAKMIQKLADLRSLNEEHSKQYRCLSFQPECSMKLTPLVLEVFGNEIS
Retinoic acid receptor RXR-alpha (Homo sapiens), sequence (P19793 whole entry, looked up): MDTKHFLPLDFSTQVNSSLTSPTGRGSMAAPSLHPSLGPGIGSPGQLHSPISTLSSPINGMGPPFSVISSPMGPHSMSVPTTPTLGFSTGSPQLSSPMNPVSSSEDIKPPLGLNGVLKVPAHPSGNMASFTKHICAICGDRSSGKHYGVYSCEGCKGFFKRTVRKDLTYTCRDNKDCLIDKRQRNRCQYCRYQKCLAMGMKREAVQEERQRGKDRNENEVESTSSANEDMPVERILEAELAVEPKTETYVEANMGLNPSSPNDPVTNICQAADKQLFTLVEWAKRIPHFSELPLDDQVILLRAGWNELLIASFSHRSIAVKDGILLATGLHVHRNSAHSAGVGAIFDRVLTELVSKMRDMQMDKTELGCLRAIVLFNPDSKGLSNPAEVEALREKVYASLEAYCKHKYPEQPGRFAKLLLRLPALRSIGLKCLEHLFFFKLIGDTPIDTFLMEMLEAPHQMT

Cc1cccc(C)c1N
inactive: Potency [1] > 92 µM | caspase-3 activation [2] -0.00153% | outcome [3] | outcome [4] | Potency [5] | Potency [6] | Potency [7] | Potency [8] | Potency [9] | Potency [10] | Potency [11] | Potency [12] | Potency [13] | activation [14] 1.32% | max response [15] -2.34%

O=[N+]([O-])c1cccc(O)c1
inactive: Potency [1] > 92 µM | caspase-3 activation [2] 1.08% | outcome [3] | outcome [4] | Potency [5] | Potency [6] | Potency [16] | Potency [7] | Potency [8] | Potency [17] | Potency [9] | Potency [10] | Potency [11] | Potency [12] | outcome [18] | max response [19] -5.97% | Potency [13] | activation [14] -2.9% | max response [15] -8.12%

Clc1cc(Cl)c(Cl)c(Cl)c1
inactive: Potency [1] > 92 µM | Potency [20] | caspase-3 activation [2] 0.108% | outcome [3] | outcome [4] | Potency [5] | Potency [6] | Potency [7] | Potency [8] | Potency [17] | Potency [10] | Potency [11] | outcome [18] | max response [19] 14.2% | max response [15] -14.6%

Oc1cc(Cl)ccc1Cl
inactive: Potency [1] > 92 µM | Potency [20] | outcome [3] | outcome [4] | Potency [5] | Potency [6] | Potency [16] | Potency [7] | Potency [8] | Potency [17] | Potency [9] | Potency [10] | Potency [12] | outcome [18] | max response [19] 8.9% and 7.36% | Potency [13] | activation [14] 0.543% and -4%

N#CCBr
inactive: Potency [1] > 92 µM | caspase-3 activation [2] 0.425% | outcome [3] | outcome [4] | Potency [5] | Potency [6] | Potency [16] | Potency [7] | Potency [17] | Potency [10] | Potency [11] | max response [19] -1.67% | Potency [13] | max response [15] -4.55%

O=C(Cl)OCc1ccccc1
inactive: Potency [1] > 92 µM | caspase-3 activation [2] 0.751% | outcome [3] | outcome [4] | Potency [5] | Potency [6] | Potency [16] | Potency [7] | Potency [9] | Potency [10] | Potency [11] | Potency [12] | outcome [18] | max response [19] -3.17% | Potency [13] | activation [14] -2.98% | max response [15] -3.33%

ClCc1ccccc1
inactive: Potency [1] > 92 µM | outcome [3] | outcome [4] | Potency [5] | Potency [6] | Potency [16] | Potency [7] | Potency [8] | Potency [9] | Potency [10] | Potency [11] | outcome [18] | max response [19] 6.84% | Potency [13] | activation [14] -2.55% | max response [15] -10.4%
